# ± gives the standard deviation of the averaged measurements.
# Tested on: E. coli BW25113 marRABp lux reporter
# Assay: promoter activity interaction Z-score (Lux/OD deviation from empty-vector control); higher = stronger promoter induction by the compound
# Protocol: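 E. coli BW25113 (wild type or ΔmarA/ΔsoxS/Δrob) carrying pTU175 luxCDABE promoter reporters was grown in LB in 384-well plates at 37°C with each of 94 compounds at 4 two-fold concentrations, in biological duplicates. Luminescence and OD600 were read every 30 min for 12 h and integrated as AUC over 8 h (0-8 h WT, 1-9 h mutants). Lux AUC was divided by OD AUC; the interaction score is the residual of a Huber robust fit of each promoter against the empty-vector control, then Z-transformed per promoter.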
smiles,measurement,setting,value
CCC[C@@H]1C[C@@H](C(=O)N[C@@H]([C@H]2O[C@H](SC)[C@H](O)[C@@H](O)[C@H]2O)[C@H](C)Cl)N(C)C1 [Clindamycin],promoter activity interaction Z-score,"0.26 µg/ml, genetic background: wild type",0.333 ± 0.029
same,promoter activity interaction Z-score,"0.26 µg/ml, genetic background: ΔmarA",0.0595 ± 0.25
same,promoter activity interaction Z-score,"0.26 µg/ml, genetic background: Δrob",0.168 ± 0.043
same,promoter activity interaction Z-score,"0.26 µg/ml, genetic background: ΔsoxS",0.145 ± 0.068
same,promoter activity interaction Z-score,"0.52 µg/ml, genetic background: wild type",-0.369 ± 0.4
same,promoter activity interaction Z-score,"0.52 µg/ml, genetic background: ΔmarA",0.0444 ± 0.093
same,promoter activity interaction Z-score,"0.52 µg/ml, genetic background: Δrob",0.0402 ± 0.096
same,promoter activity interaction Z-score,"0.52 µg/ml, genetic background: ΔsoxS",0.279 ± 0.051
same,promoter activity interaction Z-score,"1 µg/ml, genetic background: wild type",0.363 ± 0.56
same,promoter activity interaction Z-score,"1 µg/ml, genetic background: ΔmarA",-0.225 ± 0.051
same,promoter activity interaction Z-score,"1 µg/ml, genetic background: Δrob",0.279 ± 0.32
same,promoter activity interaction Z-score,"1 µg/ml, genetic background: ΔsoxS",0.414 ± 0.023
same,promoter activity interaction Z-score,"2.1 µg/ml, genetic background: wild type",0.13 ± 0.11
same,promoter activity interaction Z-score,"2.1 µg/ml, genetic background: ΔmarA",-0.108 ± 0.33
same,promoter activity interaction Z-score,"2.1 µg/ml, genetic background: Δrob",0.449 ± 0.032
same,promoter activity interaction Z-score,"2.1 µg/ml, genetic background: ΔsoxS",0.869 ± 0.17
COc1ccc2cc3[n+](cc2c1OC)CCc1cc2c(cc1-3)OCO2 [Berberine],promoter activity interaction Z-score,"21 µg/ml, genetic background: wild type",-0.142 ± 0.16
same,promoter activity interaction Z-score,"21 µg/ml, genetic background: ΔmarA",-0.0869 ± 0.24
same,promoter activity interaction Z-score,"21 µg/ml, genetic background: Δrob",-0.003 ± 0.15
same,promoter activity interaction Z-score,"21 µg/ml, genetic background: ΔsoxS",0.0721 ± 0.0037
same,promoter activity interaction Z-score,"42 µg/ml, genetic background: wild type",-0.183 ± 0.049
same,promoter activity interaction Z-score,"42 µg/ml, genetic background: ΔmarA",-0.0953 ± 0.12
same,promoter activity interaction Z-score,"42 µg/ml, genetic background: Δrob",-0.278 ± 0.1
same,promoter activity interaction Z-score,"42 µg/ml, genetic background: ΔsoxS",-0.0367 ± 0.026
same,promoter activity interaction Z-score,"84.1 µg/ml, genetic background: wild type",-0.286 ± 0.35
same,promoter activity interaction Z-score,"84.1 µg/ml, genetic background: ΔmarA",0.056 ± 0.18
same,promoter activity interaction Z-score,"84.1 µg/ml, genetic background: Δrob",-0.324 ± 0.01
same,promoter activity interaction Z-score,"84.1 µg/ml, genetic background: ΔsoxS",-0.135 ± 0.015
same,promoter activity interaction Z-score,"168.2 µg/ml, genetic background: wild type",-0.373 ± 0.17
same,promoter activity interaction Z-score,"168.2 µg/ml, genetic background: ΔmarA",-0.165 ± 0.027
same,promoter activity interaction Z-score,"168.2 µg/ml, genetic background: Δrob",-0.287 ± 0.045
same,promoter activity interaction Z-score,"168.2 µg/ml, genetic background: ΔsoxS",-0.015 ± 0.094
COc1ccc(CCN(C)CCCC(C#N)(c2ccc(OC)c(OC)c2)C(C)C)cc1OC (stereo not drawn) [Verapamil],promoter activity interaction Z-score,"28.4 µg/ml, genetic background: wild type",0.257 ± 0.13
same,promoter activity interaction Z-score,"28.4 µg/ml, genetic background: ΔmarA",0.21 ± 0.17
same,promoter activity interaction Z-score,"28.4 µg/ml, genetic background: Δrob",0.064 ± 0.21
same,promoter activity interaction Z-score,"28.4 µg/ml, genetic background: ΔsoxS",-0.241 ± 0.54
same,promoter activity interaction Z-score,"56.8 µg/ml, genetic background: wild type",0.22 ± 0.12
same,promoter activity interaction Z-score,"56.8 µg/ml, genetic background: ΔmarA",0.273 ± 0.099
same,promoter activity interaction Z-score,"56.8 µg/ml, genetic background: Δrob",0.311 ± 0.47
same,promoter activity interaction Z-score,"56.8 µg/ml, genetic background: ΔsoxS",0.0416 ± 0.54
same,promoter activity interaction Z-score,"113.7 µg/ml, genetic background: wild type",0.853 ± 0.13
same,promoter activity interaction Z-score,"113.7 µg/ml, genetic background: ΔmarA",0.923 ± 0.54
same,promoter activity interaction Z-score,"113.7 µg/ml, genetic background: Δrob",0.659 ± 0.32
same,promoter activity interaction Z-score,"113.7 µg/ml, genetic background: ΔsoxS",0.193 ± 0.7
same,promoter activity interaction Z-score,"227.3 µg/ml, genetic background: wild type",0.957 ± 0.16
same,promoter activity interaction Z-score,"227.3 µg/ml, genetic background: ΔmarA",1.14 ± 0.38
same,promoter activity interaction Z-score,"227.3 µg/ml, genetic background: Δrob",0.739 ± 0.49
same,promoter activity interaction Z-score,"227.3 µg/ml, genetic background: ΔsoxS",0.385 ± 0.48
